The structures appear in SMILES notation. “And” between values parts separate entries of the source, which are not always exact repeats. Equal values may be shown once. Compounds without any hit were thinned out: in the full panel of roughly 83,000, 20% have a hit.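 48-hour exposure, single concentration, 96-well plates; percent growth endpoint where 0 means no net growth. Active: below 10.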 Values without a mark were called inactive. The source made the active and inactive calls.

Drawing on PubChem BioAssay (NCI), this text covers growth for seven molecules.

Assay in all cases: NCI-60 one-dose screen, 48 h (100 = growth as untreated, 0 = no growth, -100 = all killed)
One experiment deals with MOLT-4 leukemia. As to conditions: 10 µM.
The subject of a further experiment is SR leukemia. The conditions noted are these: 10 µM.
A further experiment relates to RPMI-8226 leukemia. The conditions noted are these: 10 µM.
Another experiment has as its system OVCAR-8 ovarian. The conditions noted are these: 10 µM.
The next experiment concerns OVCAR-5 ovarian. As to conditions: 10 µM.
The next experiment deals with OVCAR-4 ovarian. The conditions noted are these: 10 µM.
The next experiment concerns SK-OV-3 ovarian. As to conditions: 10 µM.
Another experiment has as its system IGROV1 ovarian. The conditions noted are these: 10 µM.
The next experiment concerns OVCAR-3 ovarian. As to conditions: 10 µM.
Another experiment deals with HS 578T breast. The conditions noted are these: 10 µM.
The next experiment deals with NCI/ADR-RES ovarian. As to conditions: 10 µM.
The test system of the next experiment is T-47D breast. As to conditions: 10 µM.
The next experiment concerns BT-549 breast. The conditions noted are these: 10 µM.
For the next experiment, the system named is MDA-MB-435 melanoma. The conditions noted are these: 10 µM.
A further experiment has as its system SW-620 colon. As to conditions: 10 µM.
For the next experiment, the system named is MCF7 breast. As to conditions: 10 µM unless noted.
In the next experiment the test system is HCT-116 colon. As to conditions: 10 µM.
The subject of another experiment is HCC-2998 colon. As to conditions: 10 µM.
In a further experiment the test system is KM12 colon. The conditions noted are these: 10 µM.

In the case of `CC(C)c1cc([N+](=O)[O-])cc([N+](=O)[O-])c1O`, the growth in the experiment on MOLT-4 leukemia is 98.2%; with SR leukemia, 94.3%; in the experiment with RPMI-8226 leukemia, 116%; in the experiment with OVCAR-8 ovarian, 104%; with OVCAR-5 ovarian it was 107%; with OVCAR-4 ovarian, 115%. Besides, the growth in the experiment on SK-OV-3 ovarian is 100%; with IGROV1 ovarian, 111%; in the experiment on OVCAR-3 ovarian, 105%; in the experiment on HS 578T breast, 101%; in the experiment with NCI/ADR-RES ovarian, 97.3%; with T-47D breast, 97.3%. For the same molecule, the growth was 96.4% in the experiment on BT-549 breast; 108% in the experiment with MDA-MB-435 melanoma; 100% in the experiment with SW-620 colon; 93.3% with MCF7 breast; 103% in the experiment with HCT-116 colon; 87.4% in the experiment on HCC-2998 colon. Moreover, the growth in the experiment with KM12 colon was 88.1%.
`C=NCC#N`: the growth is 94.6% and 107% in the experiment on MOLT-4 leukemia; 83.8% and 108% in the experiment with SR leukemia; 92.4% and 115% in the experiment on RPMI-8226 leukemia; 104% and 108% in the experiment on OVCAR-8 ovarian; 98.8% and 93.5% in the experiment on OVCAR-5 ovarian; 114% and 108% with OVCAR-4 ovarian. Moreover, the growth in the experiment on SK-OV-3 ovarian was 113% and 96.6%; in the experiment on IGROV1 ovarian, 110% and 115%; in the experiment on OVCAR-3 ovarian, 105% and 119%; in the experiment with HS 578T breast it was 124%; with NCI/ADR-RES ovarian, 102% and 107%; in the experiment on T-47D breast it was 98.8% and 93.6%. Besides, the growth in the experiment with BT-549 breast was 103% and 89.3%; with MDA-MB-435 melanoma, 100% and 113%; with SW-620 colon, 100% and 115%; with MCF7 breast it was 109% and 92.1%; in the experiment on HCT-116 colon it was 98.2% and 107%; in the experiment on KM12 colon it was 99.4% and 109%.
For `CCOP(=O)(OCC)C(O)c1ccccc1Cl` (stereo not given), the growth with MOLT-4 leukemia is 97.8%; in the experiment with SR leukemia, 93.2%; with RPMI-8226 leukemia, 102%; in the experiment with OVCAR-8 ovarian it was 100%; with OVCAR-5 ovarian, 87.2%; in the experiment with OVCAR-4 ovarian it was 106%. The growth in the experiment with SK-OV-3 ovarian is 96.5%; in the experiment on IGROV1 ovarian, 93.5%; with OVCAR-3 ovarian it was 99.5%; with HS 578T breast, 106%; in the experiment on NCI/ADR-RES ovarian it was 103%; in the experiment on T-47D breast, 89.1%. Further, the growth in the experiment on BT-549 breast was 109%; with MDA-MB-435 melanoma, 119%; with SW-620 colon, 99.2%; in the experiment on MCF7 breast it was 103%; in the experiment on HCT-116 colon it was 98.8%; with HCC-2998 colon, 102%. Also, in the experiment with KM12 colon, the growth is 103%.
With `[Cl][Hg][c]1ccc2ccccc2c1`, the growth in the experiment on MOLT-4 leukemia is -1.79% (active); in the experiment with SR leukemia it was -38% (active); in the experiment on RPMI-8226 leukemia, -11.1% (active); in the experiment with OVCAR-8 ovarian, -43.9% (active); in the experiment with OVCAR-5 ovarian it was -13.7% (active); with OVCAR-4 ovarian, -89.7% (active). For the same molecule, the growth in the experiment with SK-OV-3 ovarian is 2.89% (active); in the experiment on IGROV1 ovarian it was -76.6% (active); in the experiment on OVCAR-3 ovarian, -97.8% (active); in the experiment on HS 578T breast, 2.36% (active); in the experiment on NCI/ADR-RES ovarian it was 63.9%; with T-47D breast, -56.8% (active). Moreover, the growth in the experiment with BT-549 breast was -99% (active); with MDA-MB-435 melanoma it was -76.2% (active); with SW-620 colon it was -92.4% (active); with MCF7 breast, -61.5% (active); in the experiment with HCT-116 colon, -100% (active); in the experiment on HCC-2998 colon, -49% (active). Also, the growth with KM12 colon was 1.74% (active).
Regarding `CN(CCCl)c1ccc(/C=C/C2=[N+](C)c3ccccc3C2(C)C)cc1`, the growth in the experiment on MOLT-4 leukemia is -13.1% (active); in the experiment with SR leukemia it was 12.3%; in the experiment with RPMI-8226 leukemia, 10.6%; in the experiment on OVCAR-8 ovarian, 13.1%; in the experiment with OVCAR-5 ovarian it was 70.8%; in the experiment with OVCAR-4 ovarian it was 37.6%. Further, the growth is -3.38% (active) with SK-OV-3 ovarian; 35.1% with IGROV1 ovarian; -10.6% (active) with OVCAR-3 ovarian; 60.1% with HS 578T breast; 105% with NCI/ADR-RES ovarian; 29.3% in the experiment on T-47D breast. For the same molecule, the growth in the experiment on BT-549 breast is 20.7%; in the experiment with MDA-MB-435 melanoma it was 12%; with SW-620 colon it was 19.8%; in the experiment on MCF7 breast, 14.9%; with HCT-116 colon, 7.48% (active); with KM12 colon, 12.6%.
`O=C(O)c1cc(Cc2ccc(O)c(C(=O)O)c2)ccc1O` (tested in a mixture with another compound): the growth is 54.3% with MOLT-4 leukemia; 80.4% in the experiment on SR leukemia; -5.46% (active) in the experiment on RPMI-8226 leukemia; 68.1% in the experiment with OVCAR-8 ovarian; 65.1% in the experiment on OVCAR-5 ovarian; 66.9% in the experiment on OVCAR-4 ovarian. Also, the growth in the experiment with SK-OV-3 ovarian is 95.4%; with IGROV1 ovarian, -81.4% (active); in the experiment with OVCAR-3 ovarian it was 70.4%; in the experiment on HS 578T breast, 72.6%; in the experiment on NCI/ADR-RES ovarian, 75.7%; in the experiment on T-47D breast it was 53.1%. Besides, the growth in the experiment on BT-549 breast was 73.8%; in the experiment with MDA-MB-435 melanoma, 72.7%; in the experiment with SW-620 colon it was 64.6%; with MCF7 breast, 46.4%; in the experiment on HCT-116 colon, 45.1%; in the experiment on KM12 colon, 65.9%.
Take `NC(Cc1ccccc1)c1ccccc1` (stereo not given): the growth was 116% and 94.2% in the experiment with MOLT-4 leukemia; 99.9% and 93.7% in the experiment on SR leukemia; 111% and 100% with RPMI-8226 leukemia; 104% and 108% in the experiment with OVCAR-8 ovarian; 98.5% and 96.1% in the experiment on OVCAR-5 ovarian; 103% and 112% in the experiment with OVCAR-4 ovarian. In addition, the growth is 101% and 103% in the experiment with SK-OV-3 ovarian; 107% and 101% in the experiment with IGROV1 ovarian; 112% and 118% in the experiment on OVCAR-3 ovarian; 98.9% and 119% with HS 578T breast; 106% and 102% with NCI/ADR-RES ovarian; 95.7% and 101% in the experiment on T-47D breast. Also, the growth in the experiment with BT-549 breast is 91.1% and 89.4%; with MDA-MB-435 melanoma, 106% and 102%; in the experiment with SW-620 colon, 112% and 104%; in the experiment with MCF7 breast it was 97.5% and 97%; in the experiment on HCT-116 colon, 99.7% and 98.4%; in the experiment on HCC-2998 colon, 105% and 102%. Also, the growth with KM12 colon was 104% and 110%.
